# According to publication PMC7862700, “An all-to-all approach to the identification of sequence-specific readers for epigenetic DNA modifications on cytosine”:
# Columns and labels:
# Assay in all cases: DAPPL (digital affinity profiling via proximity ligation, sequencing); 10 mM Tris-HCl pH 7.5, 50 mM NaCl, 1 mM DTT, 4% glycerol, room temperature, 30 min; GST-TFs on glutathione beads, 16-mer random dsDNA library, 0.1% formaldehyde crosslink after washing; high values mean tight binding
# Details in all cases: protein: recombinant; tags: N-terminal GST; dsDNA, one strand shown
# [1] = biological target: T1, ELK1 (Homo sapiens, UniProt P19419 1-428)
# T1 sequence: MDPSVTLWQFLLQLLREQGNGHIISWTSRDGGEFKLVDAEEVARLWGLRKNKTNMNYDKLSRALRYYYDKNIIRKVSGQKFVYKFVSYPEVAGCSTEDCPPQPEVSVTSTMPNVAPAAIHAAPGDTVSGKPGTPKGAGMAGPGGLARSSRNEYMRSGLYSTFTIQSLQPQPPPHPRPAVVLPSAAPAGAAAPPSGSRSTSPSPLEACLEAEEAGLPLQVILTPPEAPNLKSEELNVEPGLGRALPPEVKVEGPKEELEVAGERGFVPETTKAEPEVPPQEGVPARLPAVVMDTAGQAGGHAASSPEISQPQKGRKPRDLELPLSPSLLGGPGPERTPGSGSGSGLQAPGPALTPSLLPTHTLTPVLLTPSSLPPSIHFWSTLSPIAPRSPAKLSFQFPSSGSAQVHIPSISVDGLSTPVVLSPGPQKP
# Method in brief: (§1)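 A tag-only sample was pooled with DNA-barcoded human transcription factors that had been expressed in yeast as GST fusions and captured on glutathione beads. The pools were incubated for 30 min at room temperature with 200 nmole of a random double-stranded 16-mer DNA library in Tris/NaCl/DTT/glycerol buffer, then washed, crosslinked with 0.1% formaldehyde, proximity-ligated (BsaI/T4 ligase, 1 h, 37 °C), PCR-amplified and sequenced on an Illumina NextSeq500. Binding signal is each hexamer's read frequency for a factor divided by its frequency for the tag-only sample.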
# [2] = biological target: T2, GABPA (Homo sapiens, UniProt Q06546 1-454)
# T2 sequence: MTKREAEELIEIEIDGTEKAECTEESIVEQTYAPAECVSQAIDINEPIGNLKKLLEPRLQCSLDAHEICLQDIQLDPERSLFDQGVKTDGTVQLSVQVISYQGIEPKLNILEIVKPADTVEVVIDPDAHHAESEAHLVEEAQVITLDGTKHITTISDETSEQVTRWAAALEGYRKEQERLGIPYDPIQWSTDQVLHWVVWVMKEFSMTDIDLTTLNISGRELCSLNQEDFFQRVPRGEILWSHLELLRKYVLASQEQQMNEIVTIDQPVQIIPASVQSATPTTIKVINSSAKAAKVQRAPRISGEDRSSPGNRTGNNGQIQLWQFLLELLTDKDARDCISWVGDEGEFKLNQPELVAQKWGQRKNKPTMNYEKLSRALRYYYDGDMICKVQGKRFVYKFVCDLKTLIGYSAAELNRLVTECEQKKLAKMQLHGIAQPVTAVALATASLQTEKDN
# Method in brief: as §1
# [3] = biological target: T3, ERG (Homo sapiens, UniProt P11308 1-479)
# T3 sequence: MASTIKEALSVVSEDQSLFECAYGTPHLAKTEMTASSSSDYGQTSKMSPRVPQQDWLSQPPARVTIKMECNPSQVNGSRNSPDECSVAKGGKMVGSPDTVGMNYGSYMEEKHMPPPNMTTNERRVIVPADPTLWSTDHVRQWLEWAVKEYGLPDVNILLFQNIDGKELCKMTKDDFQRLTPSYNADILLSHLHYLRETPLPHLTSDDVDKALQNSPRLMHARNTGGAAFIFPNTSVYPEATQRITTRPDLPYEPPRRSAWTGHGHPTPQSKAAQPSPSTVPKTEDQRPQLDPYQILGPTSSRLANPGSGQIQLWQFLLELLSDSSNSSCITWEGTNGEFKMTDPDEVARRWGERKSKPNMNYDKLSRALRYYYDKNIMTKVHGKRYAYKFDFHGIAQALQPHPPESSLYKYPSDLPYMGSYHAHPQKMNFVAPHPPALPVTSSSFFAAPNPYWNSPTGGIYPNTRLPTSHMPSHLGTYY
# Method in brief: as §1
# [4] = biological target: ELF1 (Homo sapiens, UniProt P32519 1-619)
# Method in brief: as §1
# [5] = biological target: T4, EHF (Homo sapiens, UniProt Q9NZC4 1-300)
# T4 sequence: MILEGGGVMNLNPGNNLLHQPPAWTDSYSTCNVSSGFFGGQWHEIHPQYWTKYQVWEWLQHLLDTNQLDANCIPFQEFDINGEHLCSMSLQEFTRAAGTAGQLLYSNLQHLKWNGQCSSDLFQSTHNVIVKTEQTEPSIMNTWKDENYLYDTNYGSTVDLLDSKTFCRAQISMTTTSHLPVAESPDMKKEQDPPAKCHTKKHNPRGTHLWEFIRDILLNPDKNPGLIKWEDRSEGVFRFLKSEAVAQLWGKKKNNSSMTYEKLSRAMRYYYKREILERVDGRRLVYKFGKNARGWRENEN
# Method in brief: as §1
# [6] = biological target: SPIB (Homo sapiens, UniProt Q01892 1-262)
# Method in brief: as §1
# [7] = biological target: T5, FEV (Homo sapiens, UniProt Q99581 1-238)
# T5 sequence: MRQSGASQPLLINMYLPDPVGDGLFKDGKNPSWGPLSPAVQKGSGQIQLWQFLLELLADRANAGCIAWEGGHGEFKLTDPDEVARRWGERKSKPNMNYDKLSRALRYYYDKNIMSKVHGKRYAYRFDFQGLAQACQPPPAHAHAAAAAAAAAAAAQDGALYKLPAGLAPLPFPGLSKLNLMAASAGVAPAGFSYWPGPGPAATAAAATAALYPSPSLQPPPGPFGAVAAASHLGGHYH
# Method in brief: as §1
# [8] = biological target: ETV5 (Homo sapiens, UniProt P41161 1-510)
# Method in brief: as §1
# [9] = biological target: ELF4 (Homo sapiens, UniProt Q99607 1-663)
# Method in brief: as §1
# [10] = biological target: T6, ELK4 (Homo sapiens, UniProt P28324-2 1-405)
# T6 sequence: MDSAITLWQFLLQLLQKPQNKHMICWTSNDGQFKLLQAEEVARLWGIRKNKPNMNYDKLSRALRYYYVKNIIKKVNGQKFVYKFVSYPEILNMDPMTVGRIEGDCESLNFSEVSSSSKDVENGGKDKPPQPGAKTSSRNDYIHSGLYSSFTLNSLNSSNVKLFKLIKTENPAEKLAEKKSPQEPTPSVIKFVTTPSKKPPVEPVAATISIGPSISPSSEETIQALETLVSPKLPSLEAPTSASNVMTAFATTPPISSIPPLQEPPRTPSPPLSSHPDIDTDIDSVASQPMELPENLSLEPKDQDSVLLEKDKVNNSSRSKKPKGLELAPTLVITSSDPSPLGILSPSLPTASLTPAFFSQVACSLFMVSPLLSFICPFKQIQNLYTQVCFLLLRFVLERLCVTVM
# Method in brief: as §1
# Chain of ETV5 (P41161 whole entry): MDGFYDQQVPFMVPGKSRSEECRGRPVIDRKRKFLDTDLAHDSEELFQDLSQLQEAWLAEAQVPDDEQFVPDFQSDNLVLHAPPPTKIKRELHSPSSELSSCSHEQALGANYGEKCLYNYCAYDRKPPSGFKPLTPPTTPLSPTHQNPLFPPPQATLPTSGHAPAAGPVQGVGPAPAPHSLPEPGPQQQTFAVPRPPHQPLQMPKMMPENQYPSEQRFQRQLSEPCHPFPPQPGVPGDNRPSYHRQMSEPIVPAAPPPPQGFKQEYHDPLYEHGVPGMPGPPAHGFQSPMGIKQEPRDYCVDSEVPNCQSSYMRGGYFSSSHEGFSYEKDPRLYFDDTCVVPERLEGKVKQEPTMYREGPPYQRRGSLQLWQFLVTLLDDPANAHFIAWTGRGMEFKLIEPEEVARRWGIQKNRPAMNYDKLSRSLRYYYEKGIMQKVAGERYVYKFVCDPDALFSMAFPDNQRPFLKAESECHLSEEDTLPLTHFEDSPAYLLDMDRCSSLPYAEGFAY
# Chain of ELF1 (P32519 whole entry): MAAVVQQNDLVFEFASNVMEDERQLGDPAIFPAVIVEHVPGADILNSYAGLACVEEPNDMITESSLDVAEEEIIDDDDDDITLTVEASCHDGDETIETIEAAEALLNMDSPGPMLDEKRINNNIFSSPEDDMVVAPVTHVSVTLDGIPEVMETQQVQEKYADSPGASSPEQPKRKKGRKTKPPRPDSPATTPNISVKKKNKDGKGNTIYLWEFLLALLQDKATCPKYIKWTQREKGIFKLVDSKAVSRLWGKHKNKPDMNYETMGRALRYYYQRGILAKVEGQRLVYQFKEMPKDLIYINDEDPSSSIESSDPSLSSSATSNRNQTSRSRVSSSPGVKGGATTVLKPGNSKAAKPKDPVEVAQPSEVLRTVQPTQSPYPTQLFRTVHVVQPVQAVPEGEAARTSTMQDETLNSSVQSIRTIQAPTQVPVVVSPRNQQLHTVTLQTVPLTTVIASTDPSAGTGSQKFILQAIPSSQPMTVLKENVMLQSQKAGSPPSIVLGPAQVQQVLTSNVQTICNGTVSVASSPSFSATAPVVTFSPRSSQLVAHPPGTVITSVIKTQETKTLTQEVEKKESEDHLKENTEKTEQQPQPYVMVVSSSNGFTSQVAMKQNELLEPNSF
# Chain of SPIB (Q01892 whole entry): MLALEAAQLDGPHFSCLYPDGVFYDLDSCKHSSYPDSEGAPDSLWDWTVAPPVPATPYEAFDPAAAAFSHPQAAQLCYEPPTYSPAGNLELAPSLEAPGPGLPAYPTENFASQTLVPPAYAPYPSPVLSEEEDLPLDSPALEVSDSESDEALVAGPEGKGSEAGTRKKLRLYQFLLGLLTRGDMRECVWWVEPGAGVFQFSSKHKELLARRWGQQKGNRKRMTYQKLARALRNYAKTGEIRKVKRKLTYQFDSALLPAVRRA
# Chain of ELF4 (Q99607 whole entry): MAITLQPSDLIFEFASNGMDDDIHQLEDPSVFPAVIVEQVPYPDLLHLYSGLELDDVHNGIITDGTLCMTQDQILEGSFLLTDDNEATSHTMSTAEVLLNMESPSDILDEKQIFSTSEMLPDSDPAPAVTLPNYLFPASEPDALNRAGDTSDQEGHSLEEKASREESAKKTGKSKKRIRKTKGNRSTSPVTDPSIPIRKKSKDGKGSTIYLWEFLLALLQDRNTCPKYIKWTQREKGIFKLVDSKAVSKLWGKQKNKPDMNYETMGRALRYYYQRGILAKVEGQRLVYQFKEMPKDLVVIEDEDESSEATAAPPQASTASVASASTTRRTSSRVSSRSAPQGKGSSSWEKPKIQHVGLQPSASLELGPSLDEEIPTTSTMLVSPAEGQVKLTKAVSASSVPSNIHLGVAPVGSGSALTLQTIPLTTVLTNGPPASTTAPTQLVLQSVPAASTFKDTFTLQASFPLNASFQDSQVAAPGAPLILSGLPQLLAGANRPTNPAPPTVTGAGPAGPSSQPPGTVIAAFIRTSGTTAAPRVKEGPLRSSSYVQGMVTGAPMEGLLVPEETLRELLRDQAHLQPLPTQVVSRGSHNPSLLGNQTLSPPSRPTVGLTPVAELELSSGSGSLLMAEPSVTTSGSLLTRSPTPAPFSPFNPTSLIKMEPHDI
sequence,measurement,setting,value
CATGCA,binding signal,[1],"1.08 fold enrichment (6-mer frequency, TF over GST control)"
same,binding signal,[2],"1.16 fold enrichment (6-mer frequency, TF over GST control)"
same,binding signal,[3],"1.04 fold enrichment (6-mer frequency, TF over GST control)"
same,binding signal,[4],"1.1 fold enrichment (6-mer frequency, TF over GST control)"
same,binding signal,[5],"1.12 fold enrichment (6-mer frequency, TF over GST control)"
same,binding signal,[6],"1.07 fold enrichment (6-mer frequency, TF over GST control)"
same,binding signal,[7],"1.1 fold enrichment (6-mer frequency, TF over GST control)"
same,binding signal,[8],"1.1 fold enrichment (6-mer frequency, TF over GST control)"
same,binding signal,[9],"1.11 fold enrichment (6-mer frequency, TF over GST control)"
same,binding signal,[10],"1.05 fold enrichment (6-mer frequency, TF over GST control)"
